Consider 5 molecules from PubChem BioAssay.

Experiment [1] can be described thus: small molecules captured by biotinylated probe aFSTL3 – biochemical, small-molecule microarray, fluorescence 635/667, stem cell growth factor project, primary screen (AID 1064).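 Note: measures binding of the biotinylated anti-FSTL3 antibody to printed compounds.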 The settings on record: higher = more signal.
Experiment [2] can be described thus: binders from COS7 lysate, DM2A8 probe, primary screen, torsin A project, cell lysate, small-molecule microarray, fluorescence 635/667 (AID 1065). The settings on record: higher = more signal, COS7 lysate expressing mutant human TOR1A.
The nature of experiment [3]: small molecules captured by biotinylated probe aFGF2 – biochemical, small-molecule microarray, fluorescence 635/667, stem cell growth factor project, primary screen (AID 1067).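 Note: measures binding of biotinylated aFGF2 protein to printed compounds on slides; z-score merges feature fluorescence and signal-to-noise across triplicate slides.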 The settings on record: higher = more signal.
The nature of experiment [4]: small molecules captured by biotinylated probe aFGF10 – biochemical, small-molecule microarray, fluorescence 635/667, stem cell growth factor project, primary screen (AID 1071).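 Note: score merges 667 nm spot intensity and signal to noise from triplicate slides.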 As to conditions: higher = more signal.
The target of experiment [5] is Neurogenic locus notch homolog protein 2 (Homo sapiens) (UniProt Q04721). As to the kind of experiment: small molecules binding Notch2 protein – biochemical, small-molecule microarray, 635 nm fluorescence, stem cell growth factors, primary screen (AID 1073). The settings on record: higher = more signal.
Experiment [6] deals with Pro-neuregulin-1, membrane-bound isoform (Homo sapiens) (UniProt Q02297). The experiment can be described thus: small molecules binding neuregulin-1 protein – biochemical, small-molecule microarray, fluorescence 635/667, psychiatric disease protein project, primary screen (AID 1075).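 Note: score combines 667 nm spot fluorescence with signal to noise.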 As to conditions: NRG1 binding, 635 nm fluorescence, higher = more signal.
Experiment [7] deals with Neuregulin-1 EGF-like domain. The experiment can be described thus: small molecules binding NRG1 EGF domain – biochemical, small-molecule microarray, 635 nm fluorescence, primary screen (AID 1081).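 Note: binding of the protein to compounds printed on small-molecule microarray slides.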 As to conditions: higher = more signal.
Experiment [8] in a line: FRG1 expression reporter modulators in myotubes – cell-based, C2C12 myotubes, firefly/Renilla luciferase, luminescence, FRG1 inhibition for FSHD, primary screen (AID 1084). The settings on record: FRG1 promoter luciferase, higher = more signal, called active from +8 up or from −8 down.
Experiment [9] is described as follows: small molecules captured by biotinylated probe aFST – biochemical, small-molecule microarray, fluorescence 635/667, stem cell growth factor project, primary screen (AID 1086).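 Note: score merges 667 nm fluorescence with signal-to-noise of each printed compound spot.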 The settings on record: higher = more signal.
Experiment [10] can be described thus: binders of probe aHhip on microarray, primary screen, stem cell growth factor project, biochemical, small-molecule microarray, fluorescence 635/667 (AID 1087).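 Note: score merges spot fluorescence at 667nm with spot signal to noise ratio.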 The settings on record: higher = more signal.
Experiment [11] has as its system PRMT1 (protein arginine N-methyltransferase 1). The experiment can be described thus: small molecules binding arginine methyltransferase PRMT1 – biochemical, small-molecule microarray, 635 nm fluorescence, primary screen (AID 1088).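 Note: binding of Prmt1 protein to compounds spotted on small-molecule microarray slides.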 The settings on record: higher = more signal.
A short description of experiment [12]: growth effects on S. cerevisiae YJM789 – YJM789 clinical isolate, OD600, 24 h, basal, primary screen (AID 1089).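 Note: growth of clinical yeast isolate S. cerevisiae YJM 789 seeded 1000 cells per well; test concentration not given here.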 As to conditions: higher = more signal, called active from +8 up or from −8 down.
Experiment [13] can be described thus: S. pombe growth modifiers, basal conditions – strain 972, OD600, 24 h, no modulator, primary screen (AID 1090).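 Note: basal condition with compound alone and no growth modifier present; test concentration not given here.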 As to conditions: S. pombe 972 growth, higher = more signal, called active from +8 up or from −8 down.
The nature of experiment [14]: budding yeast growth modifiers under rapamycin – strain BY4716, OD600, 96 h, primary screen (AID 1091). Note: test concentration not given here. The settings on record: S. cerevisiae BY4716 + rapamycin, higher = more signal, called active from +8 up or from −8 down.
The target of experiment [15] is Torsin-1A-interacting protein 2 (Homo sapiens) (UniProt Q8NFQ8). As to the kind of experiment: small molecules binding lysate-expressed LULL1 – cell lysate, human LULL1 lysate, 635/667 nm fluorescence, primary screen (AID 1092).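 Note: probe is lysate of COS7 cells overexpressing human LULL1; score merges per-feature 667 nm fluorescence with signal-to-noise.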 The settings on record: small-molecule microarray, hLULL1 lysate binding, 635 nm fluorescence; higher = more signal.
Experiment [16] in a line: optical density change of DRC41 E. coli – strain DRC41, OD650, 24 h, E. coli filamentation project, primary screen (AID 1093).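 Note: MC1000 strain lacking acrAB efflux and sulA so SOS filamentation is blocked; test concentration not given here.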 The settings on record: E. coli DRC41 growth, higher = more signal, called active from +8 up or from −8 down.
The nature of experiment [17]: probe aLefty2 binding to arrayed compounds – biochemical, biotinylated probe, 635/667 nm fluorescence, primary screen (AID 1094).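 Note: score merges spot fluorescence near 667 nm with spot signal-to-noise ratio.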 The settings on record: small-molecule microarray, higher = more signal.
Experiment [18] has as its system Noggin (protein binding on small-molecule microarray). The experiment can be described thus: small molecules binding Noggin protein – biochemical, 635/667 nm fluorescence, primary screen (AID 1095).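 Note: score merges 667 nm feature fluorescence with signal to noise over triplicate slides.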 The settings on record: 635 nm fluorescence, higher = more signal.
The target in experiment [19] is Neurogenic locus notch homolog protein 3 (Homo sapiens) (UniProt Q9UM47). The experiment can be described thus: small molecules binding NOTCH3 protein – biochemical, 635/667 nm fluorescence, primary screen (AID 1096). As to conditions: small-molecule microarray, 635 nm fluorescence, higher = more signal.
Experiment [20] in a line: probe aEGFR binding to arrayed compounds – biochemical, biotinylated probe, 635/667 nm fluorescence, primary screen (AID 1097).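 Note: probe is a biotinylated anti-EGFR antibody binding compounds printed on slides; score combines fluorescence near 667 nm and signal to noise of each spot.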 As to conditions: small-molecule microarray, higher = more signal.

Activity calls are given as the source filed them.

Chain of Torsin-1A-interacting protein 2 (Homo sapiens) (Q8NFQ8 whole entry, looked up): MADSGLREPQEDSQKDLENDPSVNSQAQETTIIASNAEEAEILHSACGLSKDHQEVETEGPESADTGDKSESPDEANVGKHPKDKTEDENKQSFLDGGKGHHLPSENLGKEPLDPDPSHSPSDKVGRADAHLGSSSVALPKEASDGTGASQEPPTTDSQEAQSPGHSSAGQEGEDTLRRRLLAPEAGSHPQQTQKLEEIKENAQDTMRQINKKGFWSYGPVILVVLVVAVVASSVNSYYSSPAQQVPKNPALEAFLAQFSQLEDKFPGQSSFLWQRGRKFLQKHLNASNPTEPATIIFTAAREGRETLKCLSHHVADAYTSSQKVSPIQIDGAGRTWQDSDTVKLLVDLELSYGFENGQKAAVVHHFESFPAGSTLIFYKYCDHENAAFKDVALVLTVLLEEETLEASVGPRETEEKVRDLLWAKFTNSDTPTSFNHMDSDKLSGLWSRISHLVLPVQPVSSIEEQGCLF
Chain of Neurogenic locus notch homolog protein 3 (Homo sapiens) (Q9UM47 whole entry, looked up): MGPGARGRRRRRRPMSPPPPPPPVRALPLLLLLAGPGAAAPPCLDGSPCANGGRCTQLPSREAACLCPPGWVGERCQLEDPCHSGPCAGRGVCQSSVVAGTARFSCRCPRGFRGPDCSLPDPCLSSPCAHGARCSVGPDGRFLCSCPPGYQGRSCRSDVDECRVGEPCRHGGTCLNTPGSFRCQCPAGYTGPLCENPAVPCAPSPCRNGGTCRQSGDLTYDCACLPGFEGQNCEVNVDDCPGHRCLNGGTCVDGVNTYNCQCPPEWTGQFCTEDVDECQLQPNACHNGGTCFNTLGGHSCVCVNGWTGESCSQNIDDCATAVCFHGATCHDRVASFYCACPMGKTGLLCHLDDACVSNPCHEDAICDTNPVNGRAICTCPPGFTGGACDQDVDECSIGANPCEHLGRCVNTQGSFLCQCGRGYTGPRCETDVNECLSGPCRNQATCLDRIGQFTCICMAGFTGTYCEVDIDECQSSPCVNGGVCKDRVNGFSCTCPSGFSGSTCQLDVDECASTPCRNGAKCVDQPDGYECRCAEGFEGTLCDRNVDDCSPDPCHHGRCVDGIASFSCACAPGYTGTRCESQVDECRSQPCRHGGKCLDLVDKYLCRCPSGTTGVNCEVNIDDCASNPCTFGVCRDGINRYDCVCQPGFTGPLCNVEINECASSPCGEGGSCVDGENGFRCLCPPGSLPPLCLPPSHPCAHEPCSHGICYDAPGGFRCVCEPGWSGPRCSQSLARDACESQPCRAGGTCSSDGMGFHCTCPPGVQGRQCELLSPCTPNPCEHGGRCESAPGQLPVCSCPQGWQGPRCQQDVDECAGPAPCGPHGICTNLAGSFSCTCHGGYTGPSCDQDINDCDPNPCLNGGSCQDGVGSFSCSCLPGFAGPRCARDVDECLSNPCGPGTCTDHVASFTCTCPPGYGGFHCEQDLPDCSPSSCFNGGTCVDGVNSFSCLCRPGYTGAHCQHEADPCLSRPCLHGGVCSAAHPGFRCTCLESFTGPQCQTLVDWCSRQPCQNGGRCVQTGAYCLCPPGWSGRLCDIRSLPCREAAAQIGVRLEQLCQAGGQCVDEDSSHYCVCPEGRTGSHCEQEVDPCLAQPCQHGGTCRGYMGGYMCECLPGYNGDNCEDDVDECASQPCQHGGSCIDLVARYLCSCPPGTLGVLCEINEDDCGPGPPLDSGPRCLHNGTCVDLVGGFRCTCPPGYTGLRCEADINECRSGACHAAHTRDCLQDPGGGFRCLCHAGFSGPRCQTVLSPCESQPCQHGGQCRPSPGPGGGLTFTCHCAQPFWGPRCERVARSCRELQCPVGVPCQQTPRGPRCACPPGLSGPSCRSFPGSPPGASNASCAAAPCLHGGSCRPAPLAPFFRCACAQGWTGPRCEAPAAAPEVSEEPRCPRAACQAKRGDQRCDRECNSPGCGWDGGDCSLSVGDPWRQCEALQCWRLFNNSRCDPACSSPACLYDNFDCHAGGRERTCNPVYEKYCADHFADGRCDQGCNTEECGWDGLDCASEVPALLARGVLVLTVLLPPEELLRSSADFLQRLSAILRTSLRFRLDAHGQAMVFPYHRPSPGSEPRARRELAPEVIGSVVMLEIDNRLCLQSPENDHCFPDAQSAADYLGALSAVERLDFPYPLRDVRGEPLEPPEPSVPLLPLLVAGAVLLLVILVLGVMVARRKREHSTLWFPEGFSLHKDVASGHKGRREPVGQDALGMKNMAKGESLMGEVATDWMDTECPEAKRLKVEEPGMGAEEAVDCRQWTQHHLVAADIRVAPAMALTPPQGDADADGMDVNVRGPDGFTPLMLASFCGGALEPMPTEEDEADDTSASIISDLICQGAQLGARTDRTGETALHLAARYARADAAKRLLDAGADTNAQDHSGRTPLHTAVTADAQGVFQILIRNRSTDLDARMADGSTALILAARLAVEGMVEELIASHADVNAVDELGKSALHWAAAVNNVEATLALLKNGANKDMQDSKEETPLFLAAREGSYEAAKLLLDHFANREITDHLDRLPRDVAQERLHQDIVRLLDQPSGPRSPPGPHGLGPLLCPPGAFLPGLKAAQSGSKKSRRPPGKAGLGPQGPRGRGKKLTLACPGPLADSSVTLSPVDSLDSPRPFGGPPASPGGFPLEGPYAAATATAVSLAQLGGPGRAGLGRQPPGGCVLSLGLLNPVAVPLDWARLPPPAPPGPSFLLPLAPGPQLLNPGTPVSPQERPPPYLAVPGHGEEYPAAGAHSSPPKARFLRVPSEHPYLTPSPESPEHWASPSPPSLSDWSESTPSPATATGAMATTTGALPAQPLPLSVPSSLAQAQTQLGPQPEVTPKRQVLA
Chain of Pro-neuregulin-1, membrane-bound isoform (Homo sapiens) (Q02297 whole entry, looked up, the tested form may be a part, canonical isoform): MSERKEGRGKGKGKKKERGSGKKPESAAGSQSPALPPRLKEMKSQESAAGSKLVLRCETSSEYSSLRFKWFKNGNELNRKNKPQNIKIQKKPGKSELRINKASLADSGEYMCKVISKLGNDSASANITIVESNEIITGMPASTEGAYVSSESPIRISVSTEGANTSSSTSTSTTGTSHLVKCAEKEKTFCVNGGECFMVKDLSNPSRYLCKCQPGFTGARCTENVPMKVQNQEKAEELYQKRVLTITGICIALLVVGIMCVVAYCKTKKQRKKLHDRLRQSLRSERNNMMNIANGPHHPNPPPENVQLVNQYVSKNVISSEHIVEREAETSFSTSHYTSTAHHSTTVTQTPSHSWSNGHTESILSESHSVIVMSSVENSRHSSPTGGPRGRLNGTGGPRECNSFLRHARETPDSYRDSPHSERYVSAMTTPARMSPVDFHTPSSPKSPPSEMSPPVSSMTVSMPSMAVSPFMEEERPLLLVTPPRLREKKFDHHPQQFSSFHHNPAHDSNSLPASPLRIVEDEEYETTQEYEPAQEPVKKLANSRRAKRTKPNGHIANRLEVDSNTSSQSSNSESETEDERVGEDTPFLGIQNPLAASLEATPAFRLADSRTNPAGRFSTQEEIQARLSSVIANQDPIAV

On to `C=CCN1Cc2ccccc2C[C@@]2(COC(c3ccc(OCCCO)cc3)=N2)C1=O`, for which the composite z-score in experiment [1] is 1.12; in [2], 0.391; in [3] it was -0.0159; in experiment [4], 0.0999; in experiment [5] it was 1.19; in experiment [6], 1.05. For the same molecule, the composite z-score worked out at 1.31 in [7]; 0.703 in experiment [9]; 0.0749 in experiment [10]; 1.5 in experiment [11]; 2.3 in [15]; 0.247 in experiment [17]. For the same molecule, the composite z-score in experiment [18] amounted to 0.34; in experiment [19], 0.454; in experiment [20], 0.052. Moreover, the z-score in experiment [8] was -3.79 (inactive); in experiment [12], -0.915 (inactive); in [13], -4.77 (inactive); in experiment [14], 0.817 (inactive); in experiment [16] it was 1.42 (inactive).
With `C=CCN1C(=O)[C@@]2(O[C@@H](CCO)[C@H]([Si](C)(C)c3ccc(OC)cc3)[C@H]2C)c2cc(NC(C)=O)ccc21`, the composite z-score in experiment [1] is -0.412; in experiment [2], 0.299; in experiment [3], -0.0887; in [4], 1.19; in experiment [5] it was 1.07; in experiment [6], 0.864. In addition, the composite z-score in experiment [7] is 1.2; in [9], 0.55; in [10] it was 0.294; in experiment [11], 1.15; in experiment [15] it was 1.96; in experiment [17] it was -0.0231. Further, the figures for the composite z-score in [18], in [19] and in experiment [20] were 1.23, 0.725 and 0.118, respectively. In addition, the z-score in experiment [8] is -0.174 (inactive); in experiment [12] it was 0.0173 (inactive); in [13], -1.67 (inactive); in experiment [14], -0.741 (inactive); in [16], -0.203 (inactive).
With `COC(=O)[C@@]1(Cc2ccc(OC)cc2)[C@H]2c3cc(C(=O)N4CCCC4)n(CCN4CCOCC4)c3C[C@H]2CN1C(=O)c1ccccc1`, the composite z-score in experiment [1] is 2.56; in [2] it was 0.553; in [3], 1.01; in [4], 1.47; in experiment [5], 1.59; in experiment [6], 2.23. Besides, the composite z-score in experiment [7] turned out to be 1.37; in experiment [9], 2.71; in [10] it was 3.48; in experiment [11] it was 0.57; in experiment [15] it was 3.66; in [17], 1.73. Further, the composite z-score came to 0.398 in [18], 0.937 in [19] and 1.23 in experiment [20]. The z-score in [8] is 0.877 (inactive); in experiment [12], -0.674 (inactive); in experiment [13] it was 1.15 (inactive); in experiment [14] it was -1.32 (inactive); in experiment [16], -0.22 (inactive).
`CCCC[C@H]1OB(O)C[C@H]2C1=C(C)Cn1c(=O)n(-c3ccccc3)c(=O)n12`: the composite z-score was -0.396 in [1]; 0.383 in [2]; -0.116 in experiment [3]; 0.365 in experiment [4]; 0.585 in [5]; -0.0946 in experiment [6]. Besides, the composite z-score was 0.129 in [7]; 0.292 in experiment [9]; -0.0237 in experiment [10]; 0.414 in experiment [11]; 0.262 in experiment [15]; -0.119 in experiment [17]. Also, the composite z-score was 0.688 in experiment [18], 0.37 in experiment [19] and -0.113 in experiment [20]. The z-score in experiment [8] is -0.127 (inactive); in experiment [12], 0.585 (inactive); in experiment [13], 1.19 (inactive); in experiment [14], 0.261 (inactive); in experiment [16] it was -0.314 (inactive).
Regarding `COCCOC(=O)N1C(=O)[C@@]2(c3cc(C#Cc4ccc(OC)cc4)ccc31)[C@H](c1ccc(OCCO)cc1)N1[C@H](c3ccccc3)[C@H](c3ccccc3)OC(=O)[C@H]1[C@@H]2C(=O)N1CCc2cc(OC)c(OC)cc2C1`, the composite z-score in experiment [1] is -0.327; in experiment [2], 0.514; in experiment [3], 0.0051; in experiment [4], 0.214; in experiment [5], 0.871; in experiment [6], 0.424. Also, the composite z-score in experiment [7] was 0.981; in experiment [9], 0.225; in experiment [10] it was 0.232; in [11], 1.56; in experiment [15], 0.434; in experiment [17] it was -0.202. Further, the composite z-score was 1.28 in experiment [18], 1.12 in experiment [19] and -0.02 in experiment [20]. In addition, the z-score in experiment [8] is -0.948 (inactive); in experiment [12], 2.81 (inactive); in experiment [13], 1.39 (inactive); in experiment [14], 7.07 (inactive); in experiment [16], 1.56 (inactive).
